PubChem BioAssay (EPA / NIEHS)
Values joined by “and” are separate entries in the source; they are usually repeats but may differ in a detail not shown here. Identical values can stand only once. The source holds several records for some structures; these can differ, active in one and inactive in another. Active and inactive are the calls of the source. Rule for the calls: active = hit-call score of the fitted dose curve at least 0.9, where 1 is the maximum; inactive = score below 0.9.

Experiment: CCTE_Shafer_MEA_dev_network_spike_peak: CCTE's Neural Network Formation Assay for Mean Number of Electrodes in Network Spike, Shafer Lab (AID 2284049)
Experimental: CCTE_Shafer_MEA_dev assay is conducted using Axion Biosystems 48 well microelectrode array (MEA) plates and Maestro recording system. Each well of the MEA plate contains a grid of 16 microelectrodes embedded in the culture surface. Electrically active cells, such as neurons, can be cultured over the electrodes, and electrical activity in these cells can be recorded extracellularly. The spontaneous firing of neurons is captured from each electrode on a microsecond timescale providing both temporally and spatially precise data. […] The CCTE_Shafer_MEA_dev assay uses primary cultures of rat cortical neurons. Recordings are made on days post-plating 5, 7, 9 and 12. As these cultures mature over time, neural networks develop functional activity and form cohesive networks in which electrical activity can be highly coordinated. CCTE_Shafer_MEA_dev_network_spike_peak is 1 of 19 assay components of the CCTE_Shafer_MEA_dev assay. It measures the average number of electrodes participating at the peak of a network spike (the peak of a temporally-clustered group of action potential firing across multiple electrodes) during a recording in a microelectrode array (MEA) using Axion Biosystems Maestro 768 channel amplifier with the AxIS adaptive spike detector. To collapse across multiple recordings made on days post-plating 5, 7, 9 and 12, the trapezoidal area-under-the-curve of the component is calculated.Data from the assay component CCTE_Shafer_MEA_dev_network_spike_peak was analyzed into 1 assay endpoint. This assay endpoint, CCTE_Shafer_MEA_dev_network_spike_peak, was analyzed in the negative analysis fitting direction relative to DMSO as the negative control and baseline of activity. Using a type of functional reporter, gain or loss-of-signal activity can be used to understand electrical activity.
On the day prior to culture, each well was coated thoroughly with 150 uL of 0.05% polyethyleneimine (PEI, Sigma Cat P3143) in 50 mM HEPES (Sigma Cat H7523) at a pH of 8. The plate was incubated at 37C for one hour. PEI was rinsed out with 500 uL of sterile water three times. Plates were stored at 4C until the day of culture. This culture was plated at a seeding density of 1.5 x 10^5 cells/well on a 48-well MEA plate, prepared as described above. Cells were administered via a 25 uL media/laminin ([…]; Sigma Cat L2020-1MG) drop directly onto the microelectrode array, as adding the cells with the laminin results in better attachment than pre-coating with laminin. After 2 hours, an additional 475 uL of cortical media was added and the cells returned to the incubator. Exposure starts at day 0 of plating and is continued over twelve days of network development until the experiment is terminated. Cells are fed with fresh medium on DIV 5 and 9, following the recordings on those days. The entire volume of media in the well is exchanged and any vehicle or compound treatment is renewed. Complete details are found in OP-NHEERL/ISTD/SBB/TJS/2015-03-r0 (available on request, email shafer.tim@epa.gov). Measurement of the electrical activity is non-invasive, and recordings can be made from the same plate over multiple different days of the culture. In cortical neurons, this allows for the measurement of extracellular action potentials over the period during which networks form in the MEA plate.

Question: With `CCN(CC)c1nc(C)cc(OP(=S)(OC)OC)n1` as the compound, how does the AC50 read?
Answer: Its AC50 is 30.8 µM (active).

Question: With `CC1(C)C(C(=O)OC(C#N)c2cccc(Oc3ccccc3)c2)C1(C)C` (stereo not drawn) as the compound, how does the AC50 read?
Answer: The AC50 was 13.5 µM (active).

Question: Which AC50 does the source give for `CO/N=C(/C1=NOCCO1)c1ccccc1Oc1ncnc(Oc2ccccc2Cl)c1F` here?
Answer: The AC50 was 1.27 µM (active) and 723 nM (active).

Question: Which results are given for `CCSC(=O)N1CCCCCC1`?
Answer: AC50: 5.75 µM (active); outcome: inactive

Question: Which AC50 does the source give for `O=C1C2CC=CCC2C(=O)N1SC(Cl)(Cl)Cl` (stereo not drawn) here?
Answer: The AC50 was 9.85 µM (active) and 16.2 µM (active).

Question: Which outcome does the source give for `CCOC(=O)C(C)OC(=O)c1cc(Oc2ccc(C(F)(F)F)cc2Cl)ccc1[N+](=O)[O-]` (stereo not drawn) here?
Answer: The outcome was “inactive”.

Question: Which results are given for `CC1(C)C(C=C(Cl)Cl)C1C(=O)OC(C#N)c1cccc(Oc2ccccc2)c1` (stereo not drawn)?
Answer: AC50: 11.4 µM (active); outcome: inactive

Question: For `O=C(Nc1ccccc1-c1ccc(Cl)cc1)c1cccnc1Cl`, which AC50 is on record?
Answer: Its AC50 is 9.92 µM (active).

Question: What about the outcome of the same compound?
Answer: The outcome was “inactive”.

Question: Which AC50 does the source give for `CNC(=O)Oc1cccc2ccccc12` here?
Answer: The AC50 was 20.3 µM (active) and 22.6 µM (active).

Question: Which outcome does the source give for `CC(C)=CC1C(C(=O)OCc2coc(Cc3ccccc3)c2)C1(C)C` (stereo not drawn) here?
Answer: The outcome was “inactive”.

Question: For `CCNC(=O)NC(=O)C(C#N)=NOC`, which outcome is on record?
Answer: The outcome was “inactive”.

Question: Which AC50 does the source give for `Cc1c(COC(=O)[C@@H]2[C@H](/C=C(\Cl)C(F)(F)F)C2(C)C)cccc1-c1ccccc1` here?
Answer: Its AC50 is 1.51 µM (active) and 1.19 µM (active).

Question: With `CCCN(CC)CC1COC2(CCC(C(C)(C)C)CC2)O1` (stereo not drawn) as the compound, how does the AC50 read?
Answer: The AC50 was 0.305 µM (active).

Question: Which AC50 does the source give for `CC(C)(C)C(=O)C(Oc1ccc(Cl)cc1)n1cncn1` (stereo not drawn) here?
Answer: Its AC50 is 38.7 µM (active).

Question: With `N#CN=C1SCCN1Cc1ccc(Cl)nc1` as the compound, how does the outcome read?
Answer: Its outcome is “inactive”.

Question: Which outcome does the source give for `COP(=O)(OC)O/C(C)=C/C(=O)N(C)C` here?
Answer: The outcome was “inactive”.

Question: With `CCOP(=O)(OCC)Oc1nc(Cl)c(Cl)cc1Cl` as the compound, how does the AC50 read?
Answer: The AC50 was 3.32 µM (active) and 9.79 µM (active).

Question: And the outcome?
Answer: Its outcome is “inactive”.

Question: With `COP(=S)(OC)Oc1ccc([N+](=O)[O-])c(C)c1` as the compound, how does the outcome read?
Answer: The outcome was “inactive”.

Question: For `COC(=O)N(C(=O)N1CO[C@@]2(C(=O)OC)Cc3cc(Cl)ccc3C2=N1)c1ccc(OC(F)(F)F)cc1`, which AC50 is on record?
Answer: The AC50 was 25.9 µM (active).

Question: With `CS(=O)(=O)c1ccc(C(=O)C2C(=O)CCCC2=O)c([N+](=O)[O-])c1` as the compound, how does the outcome read?
Answer: The outcome was “inactive”.

Question: With `COP(=S)(OC)SCn1nnc2ccccc2c1=O` as the compound, how does the AC50 read?
Answer: The AC50 was 15 µM (active).

Question: With `CN/C(=N\[N+](=O)[O-])NCc1cnc(Cl)s1` as the compound, how does the outcome read?
Answer: Its outcome is “inactive”.

Question: With `CS(=O)(=O)c1cc(C(F)(F)F)ccc1C(=O)c1cnoc1C1CC1` as the compound, how does the outcome read?
Answer: Its outcome is “inactive”.

Question: Which AC50 does the source give for `C=C(C)CN(CC)c1c([N+](=O)[O-])cc(C(F)(F)F)cc1[N+](=O)[O-]` here?
Answer: The AC50 was 18.1 µM (active).
